In PubChem BioAssay AID1486 (The Scripps Research Institute Molecular Screening Center, 2009):
Out of some 220,000 compounds screened, about 2,400 (1.1%) were called active. Only a selection was taken, and actives are over-represented in it overall. Values without a mark were called inactive.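 How the source made its calls: active means inhibition above a per-campaign cutoff, the mean inhibition of all tested compounds plus 3 SD (cut at about 27% in these data); inactive means the rest.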

Assay: growth loss in parental Ba/F3 cells – cell-based, murine pro-B, CellTiter-Glo luminescence, counter-screen for JAK2V617F inhibitor project (AID 1486);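 further: 0% = DMSO wells and 100% = JAK Inhibitor I control wells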
Details: Ba/F3 parental viability, CellTiter-Glo ATP luminescence; at 5.6 µM; active compounds read high

Row | Structure (SMILES) | inhibition
1 | S=c1ccc2ccccc2[nH]1 | 2.2%
2 | Cc1ccc(CC(=O)Nc2cccc(C#N)c2)cc1 | 6.45%
3 | COc1cc2c(cc1O)[C@H](Cc1ccc(Oc3cc(C[C@@H]4NCCc5cc(OC)c(O)cc54)ccc3O)cc1)NCC2 | 5.61%
4 | COc1ccc(-c2csc(Cc3nc(O)cs3)n2)cc1 | 2.47%
5 | CN(C)c1cc[n+](Cc2ccccc2)cc1 | 66.3% (active)
6 | O=C(CCCn1c(SCC(=O)c2ccc(F)cc2)nc2ccccc2c1=O)NCc1ccco1 | 4.54%
7 | Cc1cc(N/N=C\c2ccc(Br)cc2)nc(-n2nc(C)cc2C)n1 | 0.24%
8 | Cc1cc(NC(=O)CSc2nc3cc(Cl)ccc3c(=O)n2Cc2ccco2)no1 | 8.02%
9 | Cc1c(Cl)c([N+](=O)[O-])nn1CC(=O)NCC1CCCO1 (centres undefined) | -0.44%
10 | Cc1c(C(=O)Nc2cccc(Cl)c2)cn2c(nc3ccccc32)c1C#N | 2.67%
11 | COc1ccc(CCNS(=O)(=O)c2ccc(C(=O)NCc3ccco3)cc2)cc1OC | 3.88%
12 | CCOc1ccc(N2C(=O)CC(N(O)c3ccccc3)C2=O)cc1 (centres undefined) | -1.11%
13 | O=C(C1CCCO1)N1CCN(C(=S)Nc2cccc(Cl)c2)CC1 (centres undefined) | 9.12%
14 | CCOC(=O)N1CCN(S(=O)(=O)c2ccc(C(=O)Nc3ccc(F)cc3F)cc2)CC1 | 53.5% (active)
15 | CCCN(CCC)CC(O)COc1ccccc1C(=O)Nc1ccccc1 (centres undefined) | 1.95%
16 | COc1ccccc1-c1c(C#N)c(N)nc2c1CCC2 | 0.32%
17 | CCCCC(NC(=O)c1cccc(Br)c1)C(=O)O (centres undefined) | 0.6%
18 | CC(C)(C)c1ccc(Oc2ccc(N)cc2)cc1 | 36.8% (active)
19 | O=C(Nc1cc(N2CCOCC2)ncn1)NC1(C(F)(F)F)Oc2ccc(Cl)cc2O1 (centres undefined) | 42.3% (active)
20 | Cc1ccc(Nc2c3c(nc4ccccc24)CCC3)cc1 | -1.93%
21 | CC1=CC(C)(C)NC(=S)N1NC(=O)c1ccccc1Cl | -3.65%
22 | COc1ccccc1/C=N\Nc1cc(C)nc(-n2nc(C)cc2C)n1 | 7.87%

Row | Structure (SMILES) | inhibition
23 | NS(=O)(=O)c1ccc(NC(=S)NC(=O)c2cccc(Br)c2)cc1 | 7.4%
24 | CC1(C)CC(=O)C=C(N2CCCC2)C1 | -2.25%
25 | CN1/C(=C\C(=O)c2oc3ccccc3c2N)C(C)(C)c2ccccc21 | 10.9%
26 | CCOC(=O)c1cc(-c2ccc(F)cc2)n(CC(=O)NCc2ccccn2)c1C | 5.17%
27 | COc1ccc(Nc2cc(=O)oc3ccccc23)cc1 | 50.9% (active)
28 | O=C(C[n+]1cc(-c2ccc(Cl)c(Cl)c2)n2c1CCC2)c1cccs1 | 10.5%
29 | O=C(CSc1nnc(-c2c[nH]c3ccccc23)n1-c1ccc(F)cc1)NCc1ccco1 | 93.5% (active)
30 | NC1=NC2(CCCCC2)N(c2ccc(F)cc2F)C(N)=N1 | 5.17%
31 | CNC(=O)COc1ccc(S(=O)(=O)Nc2ccccc2)cc1 | 0.46%
32 | COC(=O)c1sccc1NC(=O)CC1C(=O)NCCN1C(=O)Nc1ccc(F)cc1F (centres undefined) | -2.58%
33 | COc1cc(OC)cc(C(=O)N[C@H](C(=O)Nc2nc3ccccc3[nH]2)C(C)C)c1 | 16.4%
34 | COc1ccc(NS(=O)(=O)c2ccc(NC(C)=O)cc2)cc1OC | 36.4% (active)
35 | CCOC(=O)C1=C(N)N2C(=O)C(C)SC2=C(C(=O)OCC)C1c1cc(OC)c(OC)c(OC)c1 (centres undefined) | 66% (active)
36 | O=C(O)c1cccnc1Sc1ncnc2sc3c(c12)CCC3 | -7.35%
37 | CCOCCCn1c(NN)nc2ccccc2c1=O | 1.96%
38 | COC(=O)C1CCN(C(=O)c2cc(=O)[nH]c3ccccc23)CC1 | 5.12%
39 | Fc1ccc(NC(=S)N2CCc3[nH]c4ccccc4c3C2)cc1 | 35% (active)
40 | O=c1[nH]cnc2c1c(-c1ccccc1)cn2-c1ccc(F)cc1 | 5.71%
41 | CCCOC(=O)c1[nH]c2c(c1C)C(=O)CC(c1cc(OC)c(OC)c(OC)c1)C2 (centres undefined) | 41.3% (active)
42 | COc1ccc(NC(=S)NCCNC(C)=O)cc1 | 3.11%
43 | CS(=O)(=O)c1ccc2nnn(OCC(=O)Nc3cccc(C#N)c3)c2c1 | -2.77%
44 | C=CCOC(=O)C1=C(C)NC(SCC(=O)OCC)=C(C#N)C1c1ccc(C)cc1 (centres undefined) | 1.41%

Row | Structure (SMILES) | inhibition
45 | O=c1oc2ccccc2cc1-c1csc(Nc2ccc(O)cc2)n1 | 37.3% (active)
46 | Cc1ccc(C(=O)Nc2nc(N)n(-c3ccccc3)n2)cc1 | -1.21%
47 | O=C(COC(=O)CCc1nc2ccccc2c(=O)[nH]1)Nc1ccc(N2CCOCC2)cc1 | -2.42%
48 | CCOC(=O)c1c(-c2ccc(C)cc2)csc1/N=C(\C)C1=C(O)c2ccccc2C1=O | -0.41%
49 | O=C(CSc1ccc(C(F)(F)F)cc1[N+](=O)[O-])NCCOc1ccccc1 | 3.21%
50 | CNC(=O)Nc1cc(C(C)(C)C)no1 | 54.8% (active)
51 | Fc1ccc2[nH]c3c(N4CCSCC4)ncnc3c2c1 | 2.75%
52 | COc1ccc(-n2nnnc2SCC(=O)NCc2cccs2)cc1 | 7.65%
53 | COC(=O)c1noc(C)c1-c1ccnn1C(=O)c1ccc(Cl)cc1 | -1.68%
54 | Cc1ccc(Oc2nc(-c3ccccn3)nc3ccccc23)cc1 | -1.39%
55 | O=C(NCc1ccccc1Cl)C1CCCO1 (centres undefined) | 4.65%
56 | CCOC(=O)C1CN(S(=O)(=O)c2ccc(F)cc2)C1 | 0.24%
57 | COc1ccc(N2C(=O)CNC2=S)cc1 | 2.23%
58 | Cc1c(NC(=O)CSc2nnnn2-c2ccc(C(=O)O)cc2)c(=O)n(-c2ccccc2)n1C | 9.83%
59 | COn1c(=O)c(=O)n(OC)c2ccccc21 | 3.35%
60 | Cc1cc(C)c2nc(-c3cccnc3)cc(C(=O)Nc3ccc(S(=O)(=O)Nc4onc(C)c4C)cc3)c2c1 | 8.53%
61 | Cc1ccc2nc(Nc3ccccc3O)nc(-c3ccccc3)c2c1 | 2.87%
62 | CCCn1c(SCC(=O)Nc2ccc(C)c(S(=O)(=O)N3CCOCC3)c2)n[nH]c1=O | 4.59%
63 | CCOC(=O)c1ccc(NC(=O)CSc2ncccn2)cc1 | 0.67%
64 | COc1ccc(OCC(=O)NNC(=O)c2cccc(C)c2)cc1 | 1.18%
